Among the test systems are NLK; PAK1; PAK2; PAK3; PAK4; PAK6; PAK7.
Settings in all cases: concentration: 1 μM, replicates: in singlicate; n = 1
A further assay relates to T1, NIM1.
T1 construct: gene MGC42105

The subject of the next assay is T2, OSR1.
T2 construct: gene OXSR1

For a further assay, the system named is T3, PCTK1.
T3 construct: gene CDK16
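Note: KINOMEscan kinase panel screen.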

Turning to `COc1cccc(CC(=O)N2CCc3cc(-c4cn(C)c5ncnc(N)c45)ccc32)c1` [GSK2608899], the “%Inh” value came out at 0% with NIM1; 5% with NLK; 6% in the assay on OSR1; 13% with PAK1; 4% in the assay with PAK2; 50% in the assay on PAK3. Besides, the “%Inh” value with PAK4 amounted to 2%; with PAK6 it was 0%; in the assay with PAK7, 18%; in the assay with PCTK1 it was 3%.

`CCn1c(-c2nonc2N)nc2c(-c3ccccc3)ncc(OCCCN)c21.O=C(O)C(F)(F)F.O=C(O)C(F)(F)F` [GSK260205]: the “%Inh” value with NIM1 was 39%; in the assay on NLK, 94.5%; in the assay with OSR1, 3%; in the assay on PAK1, 2%; in the assay with PAK2, 31%; in the assay with PAK3, 49%. The “%Inh” value with PAK4, in the assay on PAK6, in the assay with PAK7 and in the assay with PCTK1 was 0% throughout.

Consider `CN(C)CCOc1ccc(-c2cc(-c3ccc(Cl)c(O)c3)c(-c3ccncc3)[nH]2)cc1.Cl.Cl` [SB-684387], for which the “%Inh” value in the assay with NIM1 came to 40%; with NLK it was 66%; in the assay with OSR1, 7%; with PAK1 it was 8%; with PAK2, 6%; in the assay with PAK3, 0%. The “%Inh” value is 0% in the assay on PAK4, 0% with PAK6, 20% with PAK7 and 1% in the assay on PCTK1.

For `COC(=O)Nc1nc2ccc(Oc3ccc(NC(=O)Nc4cc(C(F)(F)F)ccc4F)cc3)cc2[nH]1.Cl` [GW654607], the “%Inh” value in the assay with NIM1 is reported as 0%; in the assay with NLK it was 34%; in the assay with OSR1, 15%; in the assay with PAK1, 0%; in the assay with PAK2 it was 0%; in the assay with PAK3, 22%. The “%Inh” value in the assay with PAK4 is 0%; in the assay with PAK6 it was 0%; in the assay with PAK7 it was 0%; with PCTK1, 4%.

`O=C(O)C(F)(F)F.O=c1[nH]ccc2nc(N[C@@H]3CCNC3)nc(Nc3ccc4c(c3)S(=O)(=O)CC4)c12` [GSK2181306]: the “%Inh” value is on record as 67% with NIM1; 28% in the assay with NLK; 76% with OSR1; 97.2% in the assay on PAK1; 95.2% with PAK2; 99.9% with PAK3. The “%Inh” value in the assay with PAK4 is listed as 99.5%; in the assay with PAK6 it was 94.6%; in the assay with PAK7 it was 99.9%; in the assay on PCTK1, 85%.

With `Nc1ncc(-c2cn[nH]c2)c2scc(-c3ccc4c(c3)CCN4C(=O)Cc3ccccc3)c12` [GSK2593067], the “%Inh” value is 17% with NIM1; 0% with NLK; 13% with OSR1; 0% in the assay on PAK1; 0% in the assay with PAK2; 51% in the assay with PAK3. Besides, the “%Inh” value in the assay with PAK4 came out at 0%; with PAK6, 0%; in the assay with PAK7 it was 0%; with PCTK1, 3%.

Turning to `CN(C)CCNS(=O)(=O)c1ccc(-c2ccnc3[nH]ccc23)cc1` [GSK977620], the “%Inh” value amounted to 13% with NIM1; 20% in the assay on NLK; 30% with OSR1; 34% in the assay on PAK1; 32% in the assay on PAK2; 71% in the assay with PAK3. Moreover, the “%Inh” value with PAK4 is 56%; in the assay with PAK6 it was 64%; with PAK7, 58%; in the assay with PCTK1, 7%.

In the case of `CC(C)(C)c1ccc(C(=O)Nc2cn3cc(-n4ccnc4)ccc3n2)cc1`, the “%Inh” value in the assay on NIM1 turned out to be 3%; with NLK it was 0%; in the assay on OSR1 it was 0%; in the assay on PAK1, 30%; with PAK2 it was 42%; with PAK3, 20%. Also, the “%Inh” value with PAK4 is 10%; in the assay on PAK6, 6%; in the assay with PAK7, 0%; in the assay on PCTK1, 6%.

As to `O=C1NC(=O)C(c2ccccc2Cl)=C1Nc1cccc(Cl)c1` [SB-342409], the “%Inh” value is 4% with NIM1; 22% in the assay with NLK; 2% in the assay with OSR1; 24% with PAK1; 17% with PAK2; 0% in the assay on PAK3. In addition, the “%Inh” value in the assay with PAK4 is 0%; in the assay with PAK6 it was 7%; in the assay with PAK7 it was 0%; in the assay with PCTK1 it was 34%.

As to `Cc1ccc(NC(=O)c2ccc(Cl)c(Cl)c2)cc1-c1ccc(C(=O)Nc2ccncc2)cc1` [GSK1398460], the “%Inh” value in the assay with NIM1 was found to be 0%; in the assay on NLK it was 43%; in the assay with OSR1 it was 6%; with PAK1, 19%; in the assay on PAK2 it was 19%; in the assay on PAK3 it was 20%. Further, the “%Inh” value in the assay on PAK4 stood at 0%; in the assay with PAK6 it was 0%; with PAK7, 1%; in the assay on PCTK1, 0%.

Regarding `O=C(Nc1n[nH]c2cc(-c3cccs3)ccc12)C1CC1` [SB-731284], the “%Inh” value came out at 12% in the assay with NIM1; 0% in the assay on NLK; 16% with OSR1; 0% with PAK1; 0% in the assay with PAK2; 43% with PAK3. In addition, the “%Inh” value in the assay with PAK4 turned out to be 0%; with PAK6, 0%; with PAK7, 7%; in the assay on PCTK1, 48%.

For the compound `COc1cccc(NC(=O)NCCNc2ccnc(Nc3ccc(F)cc3)n2)c1` [GSK1379879], the “%Inh” value came to 17% with NIM1; 8% in the assay with NLK; 17% with OSR1; 16% in the assay with PAK1; 8% in the assay with PAK2; 0% in the assay with PAK3. Besides, the “%Inh” value in the assay with PAK4, in the assay with PAK6, in the assay with PAK7 and in the assay with PCTK1 was 0% each time.

As to `CC(C)c1nc(-c2cccc(NS(=O)(=O)c3c(F)cccc3F)c2)c(-c2ccnc(Nc3ccc(N4CCOCC4)nc3)n2)s1.Cl` [GSK1723980], the “%Inh” value came to 0% in the assay with NIM1; 97% in the assay on NLK; 4% with OSR1; 19% in the assay on PAK1; 16% in the assay with PAK2; 73% in the assay on PAK3. Further, the “%Inh” value was found to be 0% with PAK4, 0% with PAK6, 0% in the assay on PAK7 and 99.9% with PCTK1.

As for `COc1cc(Nc2ccnc3cc(-c4ccncc4)ccc23)cc(OC)c1OC.Cl` [GW494610], the “%Inh” value with NIM1 is recorded as 23%; with NLK it was 92.8%; in the assay with OSR1 it was 100%; in the assay with PAK1 it was 0%; in the assay with PAK2, 0%; in the assay with PAK3 it was 0%. In addition, the “%Inh” value in the assay on PAK4, in the assay on PAK6, in the assay on PAK7 and in the assay with PCTK1 was 0% throughout.

With `Cc1ccc(-c2ccc3occ(-c4ccc(S(C)=O)cc4)c3c2)nn1` (centres unmarked), the “%Inh” value in the assay on NIM1 is 0%; in the assay on NLK, 1%; in the assay on OSR1 it was 0%; in the assay on PAK1 it was 6%; with PAK2, 4%; with PAK3 it was 0%. Moreover, the “%Inh” value in the assay with PAK4 was 1%; in the assay on PAK6 it was 0%; with PAK7, 0%; in the assay on PCTK1, 0%.

`Cc1cc(-c2c(-c3ccc(F)cc3)ncn2CCCN2CCOCC2)nc(N)n1` [SB-222517]: the “%Inh” value is listed as 0% in the assay on NIM1; 17% with NLK; 0% in the assay on OSR1; 0% in the assay on PAK1; 66% in the assay with PAK2; 0% with PAK3. Further, the “%Inh” value in the assay on PAK4 is on record as 1%; with PAK6, 1%; with PAK7 it was 0%; in the assay with PCTK1 it was 0%.

Regarding `COC(=O)Nc1nc2cc(Oc3ccc(NC(=O)Nc4cccc(SC)c4)cc3)ccc2[nH]1.Cl` [GW697999], the “%Inh” value is 32% in the assay with NIM1; 0% in the assay with NLK; 15% in the assay with OSR1; 0% in the assay on PAK1; 0% in the assay with PAK2; 29% with PAK3. In addition, the “%Inh” value was 0% in the assay on PAK4, 0% in the assay on PAK6, 0% in the assay with PAK7 and 3% in the assay on PCTK1.

(Values after PMC5540273 (PLoS ONE, 2017).)
